Source: PubChem
Only a selection was taken, and hits are over-represented in it overall.
CHX counter – affects cycloheximide protein synthesis inhibition readout, counter-screen; cell reporter, cycloheximide protein synthesis inhibition counterscreen; max response, %; 300,000 tested, 12% active; in the data active means max response mostly above about 13%, no sharp cut-off; inactive means mostly below about 14%; further: read at 38.3 µM for the half of the compounds with a filed dose; 0% is about no effect
SARS PLpro yeast – blocks SARS-CoV papain-like protease in a yeast assay; S. cerevisiae expressing SARS-CoV PLpro, growth rescue; Potency, µM (top dose mostly 32.9 µM), inactives show at the highest dose activity, positive = growth rescue, most hits filed as activators; 330,000 tested, 0.19% active; AID 485353; calls by dose curve; further: potency means the concentration at half of the fitted maximal effect; 0% is about no effect; nearly all actives have a fitted effect of over 55% in size
AMA1 RON2 block – inhibitors of Plasmodium falciparum AMA1-RON2 interaction; 360,000 tested, 0.2% active; AlphaScreen AMA1-biotinylated RON2 peptide binding; Potency, µM (highest dose often 58.2 µM), for inactives: top-dose activity change, negative = inhibition, actives largely listed as inhibitors;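 further: potency means the concentration at half of the fitted maximal effect; 0% = vehicle wells and -100% = peptide control; nearly all actives have a fitted effect of over 45% in size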
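AMA1 (3D7) with his tag at 25 nM final met compounds first, then biotinylated RON2 peptide at 25 nM; detection used donor plus acceptor beads, 10 µg/mL apiece, read by AlphaScreen after 30 min at room temperature.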
AmpC no deterg – blocks E. coli AmpC beta-lactamase in detergent-free assay | P00811 | AmpC nitrocefin hydrolysis, absorbance 480 nm, 0.0001% Triton | Potency, µM (series often up to 57.1 µM), for inactives: at the highest dose activity change, negative = inhibition, actives largely listed as inhibitors | 330,000 tested, 0.52% active | AID 485341;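 further: potency means the concentration at half of the fitted maximal effect; plate controls were no compound for no effect and no enzyme for full effect; nearly all actives have a fitted effect of over 20% in size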
Target sequence (P00811 whole entry, looked up): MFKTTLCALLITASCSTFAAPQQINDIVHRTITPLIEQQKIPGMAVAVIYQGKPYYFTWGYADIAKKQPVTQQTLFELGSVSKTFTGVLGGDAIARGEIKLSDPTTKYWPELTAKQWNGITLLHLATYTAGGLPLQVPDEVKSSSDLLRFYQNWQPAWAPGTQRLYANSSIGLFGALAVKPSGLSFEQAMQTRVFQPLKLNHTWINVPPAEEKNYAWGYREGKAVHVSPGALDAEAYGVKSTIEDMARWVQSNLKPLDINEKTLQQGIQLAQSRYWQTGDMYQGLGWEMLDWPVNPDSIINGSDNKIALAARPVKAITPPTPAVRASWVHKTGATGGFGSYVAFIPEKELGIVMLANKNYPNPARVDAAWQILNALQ
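20 mM phosphate pH 7.0 + 0.01% (detergent screen) or 0.0001% Triton X-100; 5.3 nM AmpC reagent; cpd preinc 15 min RT; nitrocefin (800 uM stock) to start; A480 q20 s × 4 min; Activity was normalised to no-enzyme and no-compound control wells.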
AmpC inh detg – AmpC beta-lactamase inhibition with detergent present; Potency, µM (highest dose often 114 µM), for inactives: top-dose activity change, negative = inhibition, most hits filed as inhibitors; AmpC hydrolysis of nitrocefin, absorbance 480 nm, 0.01% Triton; 370,000 tested, 0.041% active;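 further: potency means the concentration at half of the fitted maximal effect; 0% = no-compound wells and -100% = no-enzyme wells; nearly all actives have a fitted effect of over 25% in size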
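20 mM phosphate pH 7.0 + 0.01% (detergent screen) or 0.0001% Triton X-100; 5.3 nM AmpC reagent; cpd preinc 15 min RT; nitrocefin (800 uM stock) to start; A480 q20 s × 4 min; Activity was normalised to no-enzyme and no-compound control wells.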
Shiga inhibitor – Shiga toxin inhibition; 290,000 tested, 9.2% active; Vero cells, Shiga toxin protein synthesis inhibition reporter; inhibition, % at 38.7 µM; in the data active means inhibition mostly above about 28%, no sharp cut-off; inactive means mostly below about 43%; further: 0% is about no effect
* = called active by the depositor; ? = inconclusive; . = no result shown; + = active, no number; [ ] = dose if it differs, or a comment. Unless noted, the call rests on the fitted dose curve; in most records, active means well fitted curve in the direction sought with a large enough effect; inconclusive means small, poorly fitted or top-dose-only effect, or another doubt; inactive means no such curve, though single readings can be large; an effect the other way counts as inactive or inconclusive.

SMILES	CHX counter	SARS PLpro yeast	AMA1 RON2 block	AmpC no deterg	AmpC inh detg	Shiga inhibitor
COc1cc(N2CCCC2)c(OC)cc1/C=C(/C#N)c1ccc(F)cc1	-1	-6%	-29%	-34%	?	12
O=C(CN1C(=O)S/C(=C\c2ccc(F)cc2)C1=O)Nc1cccc(S(=O)(=O)NCc2ccco2)c1	67*	1%	2%	-60%	5%	138*
CCOc1ccc(/C=C/C(=O)Nc2ccccc2C(F)(F)F)cc1	36*	4%	17%	-14%	-15%	38*
CS(=O)(=O)c1ccccc1-c1nnc(-c2ccc(Cl)cc2)o1	19*	-3%	-2%	-4%	3%	64*
CCCNC(=O)COc1coc(CN2CCN(C(=O)c3ccco3)CC2)cc1=O	.	4%	19%	-5%	-21%	.
Cc1cccc(NC(=O)C2CC(=O)OC23CCCCC3)c1 (configuration not stated)	-5	9%	-4%	-13%	-9%	-5
CCc1ccc2c(c1)NC(=O)C2(C)Cc1ccccc1Cl (configuration not stated)	.	.	7%	.	.	.
CCOc1ccc(N(CC(=O)NC2CCCCC2)C(=O)CCC(=O)Nc2nccs2)cc1	-2	1%	14%	-2%	-4%	4
CC1CC(C)(C)NC(=S)N1CC(=O)NCc1ccc(F)cc1 (configuration not stated)	10	3%	-3%	-6%	-2%	-19
c1ccc(-c2nc3c4ccccc4ccn3c2CC2CCCCC2)cc1	.	.	10%	.	.	.
CCn1nnnc1SCC(=O)Nc1nc(C)c(C)s1	29*	12%	-4%	-12%	-10%	44*
O=[N+]([O-])c1ccc2ncnc(N3CCN(Cc4ccc5c(c4)OCO5)CC3)c2c1	1	-4%	-18%	86%	1%	-10
CCn1nc(C(=O)Nc2ccc3c(c2)OCCO3)c2ccccc2c1=O	.	.	-14%	.	.	.
O=C(NN=Cc1cccc2ccccc12)C1CC1	.	.	-10%	.	.	.
Cc1ccc(NC(=O)C(=O)NC2CCCCC2)cc1	12*	5%	6%	-11%	-1%	3
CCOc1ccccc1C(=O)Nc1cccc(-c2nc3ccccc3s2)c1	.	.	.	.	21%	.
Cc1occc1C(=O)N/N=C/c1ccc[nH]1	.	.	83%	.	.	.
CC(C)(C)n1nnnc1C(c1ccc(C(F)(F)F)cc1)N(Cc1ccc(F)cc1)Cc1ccco1 (configuration not stated)	13*	-20%	-5%	-20%	5%	+
CCc1ccc(CNC(=O)CCc2nnc(Cc3cccc(C(F)(F)F)c3)o2)nc1	0	-1%	7%	95%	7%	11
CCn1ncc(/C=N\NC(=O)COc2cc(C)cc(C)c2)c1C	-2	-6%	2%	-9%	-7%	2
O=C1C(=O)N(c2cccc(Cl)c2)C(c2ccccc2[N+](=O)[O-])/C1=C(\O)c1ccccc1 (configuration not stated)	19*	-12%	-17%	-43%	0%	37
Cc1csc(NC(=O)c2cc[n+]([O-])cc2)n1	-1	-1%	-6%	-11%	-2%	-9
O=C(Nc1cccc2ccccc12)c1ccccc1NS(=O)(=O)c1cccc2cccnc12	1	27%	4%	-30%	1%	-6
CCOc1ccc(N(CC(=O)Nc2cccc(C)c2)S(C)(=O)=O)cc1	54*	3%	-24%	4%	5%	86*
O=C1/C(=C/c2cccs2)CCC/C1=C\c1cccs1	39*	-3%	11µM*	-25%	-1%	108*
O=c1cc(-c2ccccc2)[nH]n1-c1nc2ccccc2s1	13	-3%	72%	-59%	0%	22
O=C(CCc1ccccc1)NNC(=O)C12CC3CC(CC(C3)C1)C2	21*	3%	-9%	-6%	-12%	45
CCOc1ccc(/C(O)=C2/C(=O)C(=O)N(CCOCCO)C2c2ccccn2)cc1 (configuration not stated)	39*	?	0%	-6%	-9%	57*
NC(=O)COC(=O)c1ccc(Oc2ccccc2)cc1	28*	4%	-2%	-7%	8%	34
